# Screens deposited in PubChem by National Center for Advancing Translational Sciences (NCATS).
# In the library only some 7.4% were active in any assay of this set; here they are far more common.
# SMN2 splice up: qHTS Assay for Enhancers of SMN2 Splice Variant Expression | HEK293 SMN2-luciferase splicing reporter, luminescence, 30-36 h | Potency, µM (highest dose often 46.1 µM), for inactives: top-dose activity change, positive = activation, hits mostly activators | 2.8% of 210,000 active | AID 1458, 2008; further: % of control where 0% means no effect; nearly all actives have a fitted effect of over 55% in size
#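 HEK293 cells carry an SMN2 minigene-luciferase reporter in which exon 7 inclusion puts luciferase in frame. Cells were seeded at 2000 cells/well, attached for 10-12 hours, then exposed to compounds for 30-36 hours at 37C before ONE-Glo luminescence.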
# FLuc counter: qHTS profiling assay for firefly luciferase inhibitor/activator using purifed enzyme and Km concentrations of substrates (counterscreen for miR-21 project). Luciferin 4-monooxygenase (Photinus pyralis), P08659. purified FLuc, Km substrates, luminescence inhibition. Potency, µM (top dose mostly 57.5 µM), without a hit: top-dose activity change, negative = inhibition, actives largely listed as inhibitors. 6.9% of 360,000 active;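 further: plate controls were vehicle for no effect and reference inhibitor for full effect; nearly all actives have a fitted effect of over 55% in size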
# Target sequence (P08659 whole entry, looked up): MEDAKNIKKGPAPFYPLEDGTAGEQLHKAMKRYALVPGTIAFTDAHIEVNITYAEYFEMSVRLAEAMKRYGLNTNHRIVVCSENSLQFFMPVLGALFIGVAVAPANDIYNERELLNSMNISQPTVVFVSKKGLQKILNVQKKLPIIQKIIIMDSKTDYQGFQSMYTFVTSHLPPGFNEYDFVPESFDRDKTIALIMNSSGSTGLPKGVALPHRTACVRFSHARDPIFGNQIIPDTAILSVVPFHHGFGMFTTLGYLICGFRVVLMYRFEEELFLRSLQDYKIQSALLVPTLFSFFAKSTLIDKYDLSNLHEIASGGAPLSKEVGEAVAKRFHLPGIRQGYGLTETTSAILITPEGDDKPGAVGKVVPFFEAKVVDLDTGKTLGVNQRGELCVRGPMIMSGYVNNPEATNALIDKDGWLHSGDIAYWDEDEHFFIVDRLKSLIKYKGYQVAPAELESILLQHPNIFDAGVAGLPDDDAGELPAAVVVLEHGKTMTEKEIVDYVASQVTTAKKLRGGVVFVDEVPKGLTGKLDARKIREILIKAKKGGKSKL
#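 Purified P. pyralis luciferase, 10 nM final, with Km-level 10 uM D-luciferin and 10 uM ATP in 50 mM Tris acetate pH 7.5, 10 mM Mg acetate, 0.01% Tween-20, 0.05% BSA; 6-point qHTS titration about 60 µM downward; luminescence read.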
# ELG1 genotoxic: qHTS screen for small molecules that induce genotoxicity in human embryonic kidney (HEK293T) cells expressing luciferase-tagged ELG1; AID 504466, 2011; HEK293T ELG1-luciferase reporter, luminescence, 16 h; Potency, µM (top dose mostly 46 µM), for the others: at the top dose activity change, positive = activation, usual class: activators; 1.3% of 330,000 active; further: % of control where 0% means no effect; nearly all actives have a fitted effect of over 60% in size
#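 Step 1: seed 2,000 HEK293T ELG1-luciferase cells per well. Step 2: add compound or DMSO, incubate 16 hr at 37 °C. Step 3: ONE-Glo, 30 min at room temperature, read luminescence.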
# Rab9 promoter act: qHTS Assay for Rab9 Promoter Activators. Potency, µM (highest dose often 9.22 µM), for inactives: at the highest dose activation, negative = inhibition, actives largely listed as activators. 2.8% of 320,000 active. Huh7 Rab9 promoter-luciferase reporter, luminescence, 24 h; further: % of control where 0% means no effect; nearly all actives have a fitted effect of over 60% in size
#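 Luciferase signal after 10 min detection reagent at ambient indicates Rab9 promoter upregulation; stably transfected Huh7 cells were treated 24 h with compound in DMSO at 37 °C, 5% CO2.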
# NPC1 promoter act: qHTS Assay for NPC1 Promoter Activators. Huh7 NPC1 promoter luciferase reporter, 24 h. Potency, µM (doses to about 9.22 µM), inactives show at the highest dose activation, usual class: activators. 2.4% of 320,000 active; further: % of control where 0% means no effect; nearly all actives have a fitted effect of over 60% in size
#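 Luminescence read-out of NPC1 promoter-driven luciferase in stably transfected Huh7 cells; compounds delivered in DMSO and left 24 h at 37C, 5% CO2, qHTS titration format.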
# The depositor's hits bear a star; ? = inconclusive; / = no result shown; [ ] = remark or other dose. The call rests on the fitted dose curve; in most records, active means well fitted curve in the direction sought with a large enough effect; inconclusive means small, poorly fitted or top-dose-only effect, or another doubt; inactive means no such curve, though single readings can be large; an effect the other way counts as inactive or inconclusive. Potency means the concentration at half of the fitted maximal effect.
SMILES,SMN2 splice up,FLuc counter,ELG1 genotoxic,Rab9 promoter act,NPC1 promoter act
COc1ccc(/C=C2\N=C(C(C)(C)C)OC2=O)c(OC)c1,/,?,-1%[9.26 µM],2%,-1%
COc1ccc(/C=N/NC(=O)c2cc[n+]([O-])cc2)cc1,/,?,2%,-6%,-3%
Cc1[nH]c2ccc(C(=O)N3CCCCC3)cc2c1C,13µM*,19µM*,?,3.2µM*,3.2µM*
CCOc1ccc(-c2cccc(NS(=O)(=O)c3ccccc3[N+](=O)[O-])c2)nn1,/,3%,-1%,1%,13%
CC(C)(O)[C@H]1Cc2cc3ccc(=O)oc3cc2O1,/,12µM*,?,3%[1.84 µM],?
CCOC(=O)CSc1nc(-c2ccncc2)ccc1C#N,1.1µM*,?,?,0.4µM*,1.3µM*
CN(C)c1ccc(/C=C(\C#N)c2ccccn2)cc1,/,0.24µM*,?,0.4µM*,0.45µM*
Cc1ccc2nc(-c3ccc(NC(=O)COc4ccccc4)cc3)sc2c1,1.3µM*,3µM*,/,/,/
N#C/C(=C\c1ccco1)C(=O)Nc1cccc2ncccc12,-8%,2%,-1%,0%,-1%
COc1ccccc1NC(=O)CC12CC3CC(CC(Br)(C3)C1)C2,/,0%,-6%,-2%,-4%
CS(=O)(=O)Oc1ccc2c(c1)O/C(=C\C=C\c1ccccc1)C2=O,/,7.6µM*,1%,-1%,7%
Cc1ccc(NC(=O)N2C(=O)C3(OCCO3)c3ccccc32)cc1,?,?,?,2µM*,3.2µM*
COc1ccc([C@]23Cc4cc(OC)c(OC)cc4C(O2)c2c(cc(C)oc2=O)O3)cc1,/,-17%[11.5 µM],/,2%[1.84 µM],-5%[1.84 µM]
COc1ccc(/C=C(/C(=O)Nc2ccccc2C(=O)N2CCCC2)c2ccccc2)cc1,-15%,0%,-11%,-3%,-1%
COC(=O)c1cc2c(=O)c3ccccc3oc2nc1C,/,11µM*,?,?,2.2µM*
N#Cc1ccc(OCC(=O)NC2CCCCCC2)cc1,/,/,1%,/,/
COc1ccccc1NC(=O)C(C)OC(=O)c1nc2nc(C)cc(C)n2n1 (stereo not given),/,-3%,3%,-1%,2%
CCn1c(CC(=O)Nc2ccc(OC)cc2)nnc1SCC(=O)N1CCOCC1,/,0%,8%,-4%,5%
CCOc1ccccc1/C=N/Nc1ccnc(=O)[nH]1,/,-3%,7%,-5%[1.84 µM],5%
O=[N+]([O-])c1ccc(N/N=C/c2c[nH]c3ccccc23)cc1,-10%,?,15%,-2%,-2%
O=C(c1cccc(S(=O)(=O)N2CCc3ccccc32)c1)N1CCOCC1,/,/,3%,/,/
CNC(=O)c1cc2c(s1)CCCCCC2,4%,13µM*,0%,3%,0%
O=C(Nc1ccc2c(c1)OCCO2)c1ccccn1,1.3µM*,0.85µM*,1µM*,0.32µM*,0.79µM*
C/C(=N\O)c1sc(-c2ccccc2)nc1C,16µM*,8.5µM*,?,3.2µM*,4µM*
CC1CCN(C(=O)CCCOc2cc(=O)n(C)c3ccccc23)CC1,?,-2%,18µM*,-5%,-3%
SMILES,SMN2 splice up,FLuc counter,ELG1 genotoxic,Rab9 promoter act,NPC1 promoter act
CC(/C=N/NC(=O)Cc1cccn1C)=C\c1ccccc1,13%,11µM*,15%,28%,17%
CCOc1ccccc1C(=O)N(Cc1ccco1)Cc1ccco1,15%,1%,/,/,/
CC(C)(C)C1CCc2c(sc(NC(=O)C3CCCO3)c2C(N)=O)C1 (stereo not given),-16%,21µM*,1%,-3%,-5%
Oc1cccc(/C=N/c2c(-c3ccco3)nc3ccccn23)c1,24%,6µM*,?,?,?
COc1cccc(NC(=O)CSc2nnc(NC(=O)NC3CCCCC3)s2)c1,/,1.5µM*,/,/,/
Cc1csc(NC(=O)c2ccc(OCC3CCCO3)cc2)n1 (stereo not given),1.4µM*,5.4µM*,-7%,0.45µM*,?
Cc1[nH]c2c([N+](=O)[O-])cccc2c1C,/,-5%,3%,-3%,4%
Cc1nc(SCc2cccc(Cl)c2)nc2c1CCCC2,-4%,?,/,/,/
COc1ccc(-n2cc(CNCc3cnc4ccccn34)c(-c3cccc(F)c3)n2)cc1,/,8.5µM*,-14%,1%,5%
c1ccc2oc(NC3=NCN(C4CCCCC4)CN3)nc2c1,/,?,?,?,2.5µM*
Cc1nn2c(-c3ccccc3)ccnc2c1Br,/,-15%,2%,-11%,-4%
Cc1ccc(NC(=O)c2noc3c2CCC3)cc1C,2.8µM*,2.4µM*,?,0.63µM*,3.2µM*
CSc1ncccc1C(=O)OCC(=O)c1ccc(C)s1,/,/,1%,/,/
OCC1CCCN(C(=S)Nc2ccc(Oc3ccccc3)cc2)C1 (stereo not given),/,13µM*,17%,1.8µM*,?
Cc1nn(-c2ccccc2)c(Cl)c1C(=O)OCC(=O)N(C)c1c(N)n(Cc2ccccc2)c(=O)[nH]c1=O,/,1%,0%,0%,-5%
Nc1nnc(SCC(=O)Nc2cccc3ccccc23)s1,/,-9%,2%,2%,1%
Cc1ccc(-c2cccc(OC(=O)c3ccccc3F)c2)cc1,17%,5.4µM*,8%,7%,-8%
O=C(COC(=O)/C=C/c1ccccc1)NC1CCCCCC1,/,-1%,2%,-4%,-2%
COc1ccc(NC(=O)Cn2c(=O)n(CCc3ccccc3)c(=O)c3c4c(sc32)CCCC4)cc1,-5%,-1%,/,/,/
C=CCn1c(C)cc(C(=O)COC(=O)c2ccc(N)c([N+](=O)[O-])c2)c1C,13µM*,3µM*,2.6µM*,1.3µM*,4µM*
Cc1ccccc1NC(=O)CNC(=O)c1ccc(C(F)(F)F)cc1,12%,?,0%,-3%,7%
COc1nc2ccccc2cc1-c1noc(-c2cccnc2)n1,-7%,1%,-4%,2%,9%
Cc1ccc(C)c(N2CCN(Cc3csc(C)c3)CC2)c1,/,-6%,/,/,/
CN(C(=O)c1ccncc1)c1nnc(-c2cccnc2)s1,/,3%,?,2%,2%
Cc1ccc(C(=O)CSc2ccccn2)cc1,?,6.7µM*,?,3.5µM*,?
Nc1nnc(-c2ccc(Cl)c(Cl)c2)s1,3%,?,1%,14%,2%
CCCNc1ncnc2c1cnn2-c1ccc(OC)cc1,-3%,5.4µM*,2%,0.4µM*,0.5µM*
Cc1ccc2nc(/C(C#N)=C\c3ccc([N+](=O)[O-])o3)[nH]c2c1,-97%,-15%,1%,-28%,-36%
